S-ASM inh = Inhibitors of Secretory Acid Sphingomyelinase (S-ASM): qHTS | Sphingomyelin phosphodiesterase (Homo sapiens), P17405 | placental ASM, HMU-PC fluorogenic substrate, 60 min | Potency, µM (titrated, usually from 57.5 µM), for inactives: at the top dose activity change, negative = inhibition, usual class: inhibitors | 340,000 tested, 0.006% active; also: potency is read from the fitted curve at half-maximal effect
Target sequence (P17405 47-631 limits assumed): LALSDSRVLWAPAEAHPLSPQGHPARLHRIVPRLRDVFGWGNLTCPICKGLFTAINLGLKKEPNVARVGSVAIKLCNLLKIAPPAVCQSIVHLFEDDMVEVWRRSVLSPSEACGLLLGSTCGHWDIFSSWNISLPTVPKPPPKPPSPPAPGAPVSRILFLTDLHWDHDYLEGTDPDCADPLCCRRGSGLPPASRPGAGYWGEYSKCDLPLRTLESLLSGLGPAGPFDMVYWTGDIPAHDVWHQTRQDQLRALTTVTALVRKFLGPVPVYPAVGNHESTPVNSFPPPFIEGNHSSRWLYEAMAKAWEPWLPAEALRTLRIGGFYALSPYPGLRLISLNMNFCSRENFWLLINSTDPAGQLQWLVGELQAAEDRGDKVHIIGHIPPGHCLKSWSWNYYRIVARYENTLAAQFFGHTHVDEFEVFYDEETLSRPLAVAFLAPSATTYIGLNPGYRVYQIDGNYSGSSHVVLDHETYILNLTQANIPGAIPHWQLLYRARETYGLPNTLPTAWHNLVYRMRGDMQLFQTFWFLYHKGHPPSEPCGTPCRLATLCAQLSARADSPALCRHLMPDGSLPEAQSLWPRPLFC
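HMU-PC0 cleavage (9 uM final) by human placental ASM, 60 min at 37 °C following 10 min compound exposure at RT; stopped at pH 10, fluorescence Ex 386/Em 447 nm.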
TDP1 cell noCPT = qHTS for Inhibitors of human tyrosyl-DNA phosphodiesterase 1 (TDP1): qHTS in cells in absence of CPT; DT40 Tdp1-/- hTDP1 cells, no CPT, ATP luminescence, 48 h; Potency, µM (doses to about 46.2 µM), for inactives: at the highest dose activity change, negative = growth inhibition, actives largely listed as inhibitors; 420,000 tested, 15% active; also: potency is read from the fitted curve at half-maximal effect; % is scaled to controls: 0 for no effect and ±100 for the full control effect; nearly all actives have a fitted effect of over 55% in size
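Seeded 400 DT40-hTDP1 cells/well (vehicle DMSO, no 20 nM CPT); pinned compounds; ≥48 hr at 37 °C; CellTiter-Glo luminescence as viability measure.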
IL-1B inflam inh = qHTS for Inhibitors of Inflammasome Signaling: IL-1-beta AlphaLISA Primary Screen; AID 743279, 2014; activity change, % at 57.5 µM; THP-1 LPS/ATP IL-1B secretion, AlphaLISA, 16 h; stronger effect = lower value; 360,000 tested, 4.7% active; in the data active = activity change below about -50%; inconclusive = mostly about -30% to -49%; also: % is scaled to controls: 0 for no effect and ±100 for the full control effect
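Secreted IL-1B measured by AlphaLISA bead assay after 16 h compound exposure of THP-1 cells; compounds (final up to 57.5 uM) added 1 h before LPS (250 ng/mL) and ATP (1.25 mM) stimulation; lower signal means less secretion.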
HepG2 viability = qHTS for Inhibitors of TGF-b: Cytotox Counterscreen. 410,000 tested, 0.76% active. HepG2 CAGA-GFP viability, ATP luminescence, 18 h. Potency, µM (top dose mostly 46.1 µM), without a hit: at the highest dose activity change, negative = cytotoxicity, usual class: cytotoxic; also: potency is read from the fitted curve at half-maximal effect
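HepG2 CAGA-GFP cells (1000/well, DMEM with 1% FBS) received compound, then TGF-beta at 500 pg/mL final, and were incubated 18 hours at 37 degrees C. Viability was read by CellTiter-Glo luminescence. Media-only wells were set as complete cell-killing and DMSO as no toxicity.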
TDP1 cell CPT = qHTS for Inhibitors of human tyrosyl-DNA phosphodiesterase 1 (TDP1): qHTS in cells in presence of CPT. chicken DT40 Tdp1-/-;hTDP1 cells + 20 nM CPT, ATP luminescence, 48 h. Potency, µM (titrated, usually from 46.2 µM), without a hit: at the highest dose activity change, negative = growth inhibition, actives largely listed as inhibitors. 420,000 tested, 12% active; also: potency is read from the fitted curve at half-maximal effect; % is scaled to controls: 0 for no effect and ±100 for the full control effect; nearly all actives have a fitted effect of over 55% in size
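Chicken DT40 Tdp1-/- cells stably complemented with human TDP1 were seeded at 400 cells/well in medium containing 20 nM camptothecin, exposed to pin-transferred compounds, and grown at 37 °C for at least 48 hr. Viability was read as ATP luminescence.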
TGFb inhibitor = qHTS for Inhibitors of TGF-b. HepG2 CAGA-GFP TGF-b/SMAD3 reporter, GFP fluorescence, 18 h; TGF-beta stimulated, 500 pg/mL final. Potency, µM (series often up to 46.1 µM), without a hit: top-dose activity, negative = inhibition, most hits filed as inhibitors. 410,000 tested, 1.2% active; also: potency is read from the fitted curve at half-maximal effect; % is scaled to controls: 0 for no effect and ±100 for the full control effect; nearly all actives have a fitted effect of over 65% in size
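First, reporter cells (HEPG2 CAGA-GFP) rested 2 h at 37 degrees C. Next, compounds were pinned in and TGF-beta added to 500 pg/mL final. After 18 h, GFP was imaged per cell and summed per well.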
Active calls of the source: *; i = inactive; ? = inconclusive; . = no result shown; ! = not active in a repeat; [ ] = dose if it differs, or a comment. Shown are actives, neighbours in structure and some others; about 19% of the full set was active somewhere. Unless noted, calls follow the shape of the dose curve; as a rule, active = well fitted curve in the direction sought with a large enough effect; inconclusive = small, poorly fitted or top-dose-only effect, or another doubt; inactive = no such curve, though single readings can be large; an effect the other way counts as inactive or inconclusive.

SMILES	S-ASM inh	TDP1 cell noCPT	IL-1B inflam inh	HepG2 viability	TDP1 cell CPT	TGFb inhibitor
C/C=C/c1cccc(-c2nc(C(=O)NC3CCCC3)cc3c2[C@@H](CCO)N(S(=O)C(C)(C)C)C3)c1 (some centres not stated)	.	18µM*	-4	-14%	26µM*	?
O=C1NC[C@H](Cc2ccccc2)N(CC2CCN(CCCC3CCCC3)CC2)C1=O	-9%	-17%	-14	-6%	-12%	-13%
COc1ccc(Cl)cc1NC(=O)CSc1nc(-c2ccccc2)c2ccccc2n1	.	21µM*	.	-9%	7.3µM*	-20%
N#C/C(=C\c1cccc([N+](=O)[O-])c1)c1ccccn1	2%	15µM*	-88*	-20%	-24%	-4%
COc1cccc(C(=O)C2CCCN(Cc3cccn3-c3ccccn3)C2)c1 (configuration not stated)	-2%	18µM*	?	-18%	?	8%
CN1CCN(c2ccc(S(=O)(=O)N3CCCCC3)cc2NC(=O)Cc2c(F)cccc2Cl)CC1	-3%	?	-17	5%	?	1%
CCOC(=O)c1cccc(NC(=O)c2cc(C)nn2-c2ccccc2)c1	4%	?	57	1%	-17%	4%
CCn1c(C)cc(/C=C2/SC(=O)N(C(C)C(=O)OC)C2=O)c1C (configuration not stated)	18%	21µM*	-5	-42%	?	5%
O=C(c1ccc(Cl)cc1)c1ccc(Oc2cc(NN3CCCCC3)c([N+](=O)[O-])cc2[N+](=O)[O-])cc1	-4%	-10%	15	13%	?	6%
CCOC(=O)C1=C(COC(=O)CCc2ccc(CC)cc2)NC(=O)NC1C (configuration not stated)	-4%	-7%	15	-4%	-7%	13%
CCn1c(=NC(=O)CSC(C)=O)sc2cc(OC)ccc21	1%	?	25	-8%	?	5%
CC1CCN(CCCNc2cc(NCCO)c([N+](=O)[O-])c3nonc23)CC1	-9%	-1%	15	8%	1%	-1%
COc1ccc(-c2ccc(C(=O)N3CCc4c(cnc(C)c4CNS(=O)(=O)N(C)C)C3)o2)cc1	.	?	.	.	-3%[9.04 µM]	.
COc1ccc(C(CCN2CCN(c3ccccc3)CC2)c2c(O)cc(OC)cc2OC)cc1 (configuration not stated)	0%	21µM*	-7	-13%	16µM*	?
O=[N+]([O-])c1ccc(Nc2ccccc2)c2nonc12	-10%	?	22	-33%	?	?
C=CCn1c(CCn2c3ccccc3c3ccccc32)n[nH]c1=S	0%	-25%	0	-2%	-17%	-15%
COc1ccc(NC(C)=O)cc1NC(=O)CSc1nc2ncccc2[nH]1	1%	18µM*	-1	-21%	13µM*	18%
COc1ccccc1CCC(=O)OCC(=O)Nc1ccc(S(N)(=O)=O)cc1	-1%	-9%	47	14%	0%	4%
O=C(COc1nsnc1N1CCOCC1)Nc1ccc(Br)cc1	-4%	21µM*	-10	-25%	?	-16%
COc1cccc(C(=O)NCc2nnc(SCC(=O)Nc3nccs3)n2-c2ccccc2)c1	-2%	-18%	7	-1%	-21%	10%
O=C(CC(c1ccccc1)c1ccccc1)N1CCN(c2ccccn2)CC1	2%	18µM*	-25	-2%	?	25%
CCOc1ccc(C2=CC(c3cc(Br)ccc3F)n3ncnc3N2)cc1Cl (configuration not stated)	.	18µM*	.	-12%	15µM*	-6%
Cc1cc2c(n1-c1ccc(C(=O)NCC(C)c3ccccc3)cc1)CCCC2 (configuration not stated)	.	15µM*	.	-62%	23µM*	?
COc1ccc(S(=O)(=O)N(Cc2ccccc2)Cc2nc3ccccc3c(=O)[nH]2)cc1	-4%	5.2µM*	2	-5%	4.6µM*	9%
O=C(C1CCCN(c2ncnc3c2nc2n3CCCCC2)C1)N1CCCCC1 (configuration not stated)	-1%	?	35	-11%	?	-2%
SMILES	S-ASM inh	TDP1 cell noCPT	IL-1B inflam inh	HepG2 viability	TDP1 cell CPT	TGFb inhibitor
C[C@@H]1CN([C@@H](C)CO)C(=O)CCCn2nncc2CO[C@@H]1CN(C)S(=O)(=O)c1ccc(C#N)cc1	.	-1%	19	0%	9%	18%
O=C(NCc1ccccc1Cl)C1CCCN(c2ncnc3c2nc2n3CCCCC2)C1 (configuration not stated)	0%	?	-20	-27%	?	-22%
CCOc1cc(CNc2ccc(O)cc2)ccc1OCc1ccc(Cl)cc1Cl	-15%	15µM*	-106*	-25%	15µM*	?
Cc1ccc(OCCNCc2ccccc2)c(C)c1	-4%	?	-7	-25%	?	17%
CCOC(=O)C(=CNc1ccc(-c2ccco2)c(Cl)c1)C(=O)OCC	157%	16µM*	-12	-43%	21µM*	?
COc1ccc(S(=O)(=O)N2CCN(Cc3cccc(F)c3)CC2)cc1	4%	29µM*	-23	13%	-4%	0%
OCCN(CCO)c1nc(N2CCCCC2)c2nc(N(CCO)CCO)nc(N3CCCCC3)c2n1	i	15µM*!	-18	-16%	4.6µM*	35%
CC(=O)C(Cl)C(=O)Nc1ccccc1 (configuration not stated)	-2%	4.1µM*	-86*	-45%	2.6µM*	?
CCOC(=O)c1c(-c2ccccc2)csc1NC(=O)C(C)NCc1ccco1 (configuration not stated)	-3%	?	0	-3%	18µM*	-10%
CC(=O)O[C@H]1C2OC(=O)C(C)=C2[C@@H]2OC(=O)[C@]3(CCC4OC41C)OC23 (some centres not stated)	-3%	?	-72*	-10%	15µM*	23%
CCN(CC)c1ccc(C(=O)OCC(=O)Nc2cccc(S(=O)(=O)NC3=NCCCCC3)c2)cc1	-6%	18µM*	-7	2%	?	7%
CCOc1ccccc1Nc1cc(C)nc2ccc(C)cc12	-2%	21µM*	-96*	-2%	?	?

High-throughput results as filed in PubChem BioAssay.
